Reference: PMC5540273 (PLoS ONE, 2017)

Tests used:
Details in all cases: concentration: 1 μM, replicates: in singlicate; n = 1
[1] = test system: T1, SNARK
T1 construct: gene NUAK2

[2] = test system: SNRK
[3] = test system: SRC
[4] = test system: SRMS
[5] = test system: SRPK1
[6] = test system: SRPK2
[7] = test system: SRPK3
[8] = test system: STK16
[9] = test system: STK33
[10] = test system: STK35
[11] = test system: STK36
[12] = test system: STK39
[13] = test system: SYK
[14] = test system: SgK110
[15] = test system: T2, TAK1
T2 construct: gene MAP3K7

[16] = test system: TAOK1
[17] = test system: TAOK2
[18] = test system: TAOK3
[19] = test system: TBK1
[20] = test system: TEC
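Also: KINOMEscan kinase panel screen.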

Compound | %Inh [1] | %Inh [2] | %Inh [3] | %Inh [4] | %Inh [5] | %Inh [6] | %Inh [7] | %Inh [8] | %Inh [9] | %Inh [10] | %Inh [11] | %Inh [12] | %Inh [13] | %Inh [14] | %Inh [15] | %Inh [16] | %Inh [17] | %Inh [18] | %Inh [19] | %Inh [20]
CC(C)NCC(Cc1ccccc1)NC(=O)c1cc(Br)c(-c2ccnc3[nH]ccc23)s1.Cl.Cl (centres unmarked) [GSK1383281] | 89% | 0% | 0% | 0% | 43% | 0% | 0% | 46% | 96.6% | 0% | 0% | 0% | 0% | 73% | 0% | 41% | 0% | 0% | 20% | 0%
CS(=O)(=O)c1cccc(CNc2nc(Nc3ccc4c(c3)CCC(=O)N4)ncc2C(F)(F)F)c1 | 81% | 0% | 0% | 0% | 72% | 0% | 3% | 93.2% | 0% | 0% | 0% | 0% | 75% | 0% | 68% | 0% | 21% | 0% | 89% | 0%
N#Cc1cnc2cc(-c3cnc(CNCCN4CCOCC4)s3)ccc2c1Nc1ccc(Oc2ccccc2)cc1 [GW664114] | 0% | 0% | 94.1% | 95.9% | 30% | 0% | 0% | 12% | 2% | 97.7% | 7% | 0% | 82% | 0% | 12% | 0% | 0% | 0% | 34% | 88%
O=C(Nc1n[nH]c2nc(-c3ccccc3)ccc12)C1CC1 [SB-708999] | 56% | 0% | 0% | 0% | 22% | 23% | 7% | 16% | 0% | 1% | 8% | 0% | 0% | 0% | 0% | 40% | 0% | 7% | 8% | 0%
CN(C)c1ncnc2nc[nH]c12 [SKF-31736] | 0% | 0% | 0% | 20% | 0% | 10% | 17% | 0% | 0% | 0% | 0% | 5% | 0% | 0% | 0% | 0% | 26% | 3% | 34% | 0%
COc1cccc(CC(=O)N2CCc3cc(-c4cn(C)c5ncnc(N)c45)ccc32)c1 [GSK2608899] | 35% | 0% | 18% | 4% | 14% | 0% | 20% | 9% | 2% | 0% | 17% | 22% | 26% | 0% | 43% | 2% | 0% | 3% | 25% | 19%
CCNC(=O)/C=C/c1n[nH]c2cc(Sc3ccccc3C(=O)NC)ccc12 | 42% | 5% | 7% | 7% | 63% | 0% | 37% | 10% | 0% | 48% | 35% | 0% | 20% | 15% | 26% | 0% | 0% | 8% | 13% | 0%
COC(=O)Nc1nc2ccc(Oc3ccc(NC(=O)Nc4cc(C(F)(F)F)ccc4F)cc3)cc2[nH]1.Cl [GW654607] | 0% | 0% | 16% | 3% | 61% | 0% | 13% | 10% | 73% | 0% | 0% | 13% | 29% | 55% | 94.7% | 0% | 0% | 6% | 0% | 0%
Cc1ccccc1CC(=O)N1CCc2cc(-c3cn(C)c4ncnc(N)c34)ccc21 [GSK2603346] | 34% | 0% | 15% | 0% | 18% | 0% | 0% | 2% | 3% | 2% | 0% | 13% | 0% | 0% | 6% | 0% | 0% | 0% | 5% | 0%
CN(c1ccc(F)c(NC(=O)c2cccc(OC(C)(C)C#N)c2Cl)c1)c1ccc2nc(NC(=O)C3CC3)sc2n1 | 0% | 12% | 99% | 0% | 52% | 0% | 0% | 0% | 0% | 0% | 3% | 12% | 0% | 0% | 19% | 49% | 0% | 0% | 7% | 6%
